Inconclusive results are not listed. Calls of active or inactive are those of the source. Calls follow the shape of the dose curve; as a rule, active = well fitted inhibition curve with a large enough effect; inconclusive = small, poorly fitted or top-dose-only effect; inactive = flat fitted curve, though single readings scatter.
Columns and labels:
Assay in all cases: qHTS profiling for inhibitors of Plasmodium falciparum proliferation (AID 504749); also: nearly all actives have a fitted effect of over 60% in size
Details in all cases: P. falciparum in erythrocytes, SYBR Green DNA, 72 h; series mostly up to 28.7 µM
CP291 = tested on: CP291
Outline: (§1)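 SYBR Green fluorescence of parasite DNA, read after lysis and overnight dark incubation, measured growth over 72 h in erythrocyte culture at 0.3% parasitemia and 2.5% hematocrit. Data normalised to DMSO and 0.29 uM artemisinin, with plate-drift correction.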

CP305 = tested on: CP305
Outline: as §1

CP315 = tested on: CP315
Outline: as §1

CP325 = tested on: CP325
Outline: as §1

CP329 = tested on: CP329
Outline: as §1

CP335 = tested on: CP335
Outline: as §1

DFO2036 = tested on: DFO2036
Outline: as §1

DIV17 = tested on: DIV17
Outline: as §1

DIV30 = tested on: DIV30
Outline: as §1

ECU = tested on: ECU
Outline: as §1

FAB9 = tested on: FAB9
Outline: as §1

HB3 = tested on: HB3
Outline: as §1

JCK = tested on: JCK
Outline: as §1

N140 = tested on: N140
Outline: as §1

P93_24 = tested on: P93_24
Outline: as §1

CP297 = tested on: CP297
Outline: as §1

DIV14 = tested on: DIV14
Outline: as §1

Dd2 = tested on: Dd2
Outline: as §1

GB4 = tested on: GB4
Outline: as §1

ICS = tested on: ICS
Outline: as §1

Measured: Potency
Potency is read from the fitted curve at half-maximal effect.

CC(C)NCC(O)COc1ccccc1-n1cccc1 (stereo not drawn)
not listed: CP297 | DIV14 | Dd2 | GB4 | ICS
inactive: all other assays above

COc1ccc2c(c1)OC(C)(C)C(c1ccccc1)C2c1ccc(OCCN2CCCC2)cc1 (stereo not drawn)
active: CP291 6.01 µM | CP297 15.1 µM | CP305 13.5 µM | CP325 6.75 µM | CP335 3.79 µM | DFO2036 4.47 µM | DIV14 6.75 µM | DIV17 7.57 µM | DIV30 12 µM | Dd2 3.98 µM | ECU 8.91 µM | GB4 4.78 µM | HB3 7.94 µM | ICS 2.82 µM | N140 5.01 µM | P93_24 5.01 µM

COc1ccc(/C=C/C(=O)OCCC(C)C)cc1
not listed: N140 | CP297
inactive: all other assays above

CC(=O)Nc1ccc(NC(=S)NC(=O)c2ccc(C(C)(C)C)cc2)cc1
active: ICS 12.6 µM
not listed: CP335 | DIV14 | Dd2
inactive: all other assays above

CCCCC/C=C\C/C=C\C/C=C\CCCCC(=O)O
not listed: CP297 | GB4 | ICS
inactive: all other assays above

COc1cc(C)c(/C=C/C(C)=C/C=C/C(C)=C/C(=O)O)c(C)c1C
not listed: CP297
inactive: all other assays above

CN1CCc2c(c3ccccc3n2Cc2ccccc2)C1
not listed: CP325 | CP335 | DIV17 | DIV14 | Dd2 | GB4
inactive: all other assays above

Cc1cc(-c2ccc(N=Nc3c(S(=O)(=O)O)cc4cc(S(=O)(=O)O)cc(N)c4c3O)c(C)c2)ccc1N=Nc1c(S(=O)(=O)O)cc2cc(S(=O)(=O)O)cc(N)c2c1O
not listed: CP335 | DIV17 | N140 | P93_24 | DIV14 | ICS
inactive: all other assays above

C#C[C@]1(O)CC[C@@H]2[C@H]3CCC4=CC(=O)CC[C@H]4[C@H]3C(=C)C[C@@]21CC
inactive: CP335 | DFO2036 | Dd2 | ECU | FAB9 | HB3 | JCK | N140 | P93_24
active: CP291 0.426 µM | CP297 0.536 µM | CP305 0.426 µM | CP315 0.478 µM

CC(C)(C)CC(C)(C)c1ccc(OCCO)cc1
not listed: CP315 | N140
inactive: all other assays above

CC[C@H]1OC(=O)[C@H](C)[C@@H](O[C@H]2C[C@@](C)(OC)[C@@H](O)[C@H](C)O2)C(C)[C@@H](O[C@@H]2O[C@H](C)C[C@H](N(C)C)[C@@H]2O)[C@](C)(OC)C[C@@H](C)C(=O)[C@H](C)[C@@H](O)[C@]1(C)O (stereo partly drawn)
active: CP335 6.75 µM | ICS 10 µM
not listed: CP325 | CP329 | FAB9 | HB3 | CP297 | Dd2 | GB4
inactive: all other assays above

CN(C)CCC=C1c2ccccc2C(C)(C)c2ccccc21
active: DIV14 6.75 µM | DIV17 6.75 µM | GB4 13.5 µM | ICS 7.94 µM
inactive: CP329 | FAB9 | HB3 | JCK

N#Cc1ccc2c(c1)N(CCCN1CCC(O)CC1)c1ccccc1S2
active: DIV14 8.49 µM | DIV17 9.53 µM | Dd2 5.01 µM | N140 12.6 µM
inactive: CP297 | CP315 | ECU | FAB9 | HB3 | JCK

CCN(CC)CCC(=O)N1c2ccccc2Sc2ccc(C(F)(F)F)cc21
active: DIV14 6.75 µM
not listed: CP291 | CP335 | DIV17 | DIV30 | P93_24 | Dd2 | GB4 | ICS
inactive: all other assays above

N[C@@H](Cc1cc(I)c(Oc2ccc(O)c(I)c2)c(I)c1)C(=O)O
inactive: CP305 | CP315 | CP325 | CP329 | FAB9 | HB3 | JCK
active: DIV14 13.5 µM | ICS 11.2 µM

COc1ccc2c(=O)c(C)c(-c3ccccc3)oc2c1CN(C)C
inactive: CP297 | CP305 | CP315 | CP325 | DIV30 | ECU | FAB9 | GB4 | HB3 | JCK

CSCCC(N)C(=O)O (stereo not drawn)
not listed: CP291 | CP315 | DIV30 | P93_24 | GB4
inactive: all other assays above

Cn1c(O)c(N=NC(N)=S)c2ccccc21
active: ICS 11.2 µM
inactive: CP297 | CP315 | CP325 | CP329 | FAB9 | JCK

O=C(c1cc2ccccc2o1)N1CCN(Cc2ccccc2)CC1
inactive: CP305 | CP315 | DIV30 | Dd2 | FAB9 | HB3 | ICS | JCK

COc1cc(NCCCC(C)N)c2ncccc2c1 (stereo not drawn)
active: CP297 8.49 µM | CP305 6.75 µM | CP325 7.57 µM | CP335 6.75 µM | DFO2036 11.2 µM | DIV14 2.13 µM | DIV17 1.35 µM | DIV30 4.78 µM | Dd2 2 µM | ECU 2.82 µM | FAB9 4.47 µM | GB4 2.13 µM | HB3 3.55 µM | ICS 0.891 µM | N140 5.62 µM | P93_24 2.24 µM

CC(C)OC(=O)Nc1ccc2nc(-c3cscn3)[nH]c2c1
not listed: CP291 | DIV17 | CP297 | ICS
inactive: all other assays above

CCN(CC)CCC(=O)N1c2ccccc2Sc2ccc(Cl)cc21
inactive: JCK | N140
active: DIV14 5.36 µM | DIV17 8.49 µM | Dd2 5.62 µM | P93_24 3.98 µM

CC(CN(C)C)CN1c2ccccc2Sc2ccc(C(F)(F)F)cc21 (stereo not drawn)
active: DFO2036 10 µM | DIV14 5.36 µM | DIV17 3.01 µM | Dd2 3.55 µM | ICS 10 µM | N140 11.2 µM | P93_24 10 µM
inactive: CP315 | CP325 | FAB9

CNC(=O)[C@H](Cc1c[nH]c2ccccc12)NC(=O)[C@@H](CC(=O)NO)CC(C)C
inactive: CP291 | CP315 | JCK

O=c1n(CC2CO2)c(=O)n(CC2CO2)c(=O)n1CC1CO1 (stereo not drawn)
inactive: CP315 | CP325 | CP329 | DIV30 | ECU | FAB9 | HB3 | JCK | N140

CC[C@H]1OC(=O)[C@H](C)[C@@H](O[C@H]2C[C@@](C)(OC)[C@@H](O)[C@H](C)O2)[C@H](C)[C@@H](O[C@@H]2O[C@H](C)C[C@H](N(C)C)[C@H]2O)[C@](C)(O)C[C@@H](C)CN(C)[C@H](C)[C@@H](O)[C@]1(C)O
active: CP297 5.36 µM | CP335 5.36 µM | DFO2036 5.01 µM | Dd2 0.355 µM | GB4 7.57 µM | N140 8.91 µM
inactive: FAB9 | JCK

CCCCCCCCCCCCCCCCOCCOCCOCCOCCOCCOCCOCCOCCOCCOCCOCCOCCOCCOCCOCCOCCOCCOCCOCCOCCO
inactive: CP315 | CP335
active: CP305 12 µM | DIV14 13.5 µM | DIV17 13.5 µM | Dd2 11.2 µM | ECU 1.26 µM | HB3 7.08 µM | ICS 4.47 µM | N140 10 µM | P93_24 11.2 µM

CCCC(CCC)C(=O)OC1C[C@H]2CC[C@@H](C1)[N+]2(C)C (stereo partly drawn)
inactive: FAB9 | JCK
active: ECU 7.94 µM | ICS 12.6 µM

CCOC(=O)c1c[nH]c2cc(OCC(C)C)c(OCC(C)C)cc2c1=O
active: CP291 0.0757 µM | CP305 0.0675 µM | CP325 0.0601 µM | CP335 0.0675 µM | DFO2036 0.1 µM | DIV14 0.151 µM | DIV17 0.338 µM | Dd2 0.141 µM | ECU 0.0891 µM | FAB9 0.1 µM | GB4 0.0601 µM | HB3 0.178 µM | ICS 0.0794 µM | JCK 0.282 µM | N140 0.141 µM | P93_24 0.141 µM

CC(=O)[O][Al][O]C(C)=O
not listed: CP291 | CP305 | CP325 | CP329 | DIV17 | CP297 | DIV14 | GB4
inactive: all other assays above

O.O.O.O.O.O.O.O=S(=O)([O-])[O-].[Co+2]
inactive: P93_24
active: CP291 9.53 µM | CP305 6.75 µM | CP329 12 µM | CP335 6.75 µM | DFO2036 11.2 µM | DIV30 9.53 µM | Dd2 7.94 µM | ECU 12.6 µM | FAB9 11.2 µM | GB4 8.49 µM | ICS 5.62 µM | JCK 12.6 µM | N140 12.6 µM

C/C(=C\C(=O)OCCCCCCCCC(=O)O)C[C@@H]1OC[C@H](C[C@@H]2O[C@H]2[C@@H](C)[C@H](C)O)[C@@H](O)[C@H]1O
active: CP335 0.151 µM | Dd2 0.178 µM

CS(=O)(=O)c1ccc([C@@H](O)[C@@H](COC(=O)CN)NC(=O)C(Cl)Cl)cc1
inactive: DIV14 | DIV17 | DIV30 | ECU | FAB9 | HB3 | JCK | N140
active: Dd2 6.31 µM

CC(=O)c1ccc2c(c1)N(CCCN1CCN(CCO)CC1)c1ccccc1S2
active: CP325 16.9 µM | CP329 15.1 µM | CP335 12 µM | DIV14 7.57 µM | DIV17 12 µM | DIV30 16.9 µM | Dd2 12.6 µM | ECU 12.6 µM | GB4 8.49 µM | ICS 7.94 µM | P93_24 8.91 µM

CN1CCCC(CN2c3ccccc3Sc3ccccc32)C1 (stereo not drawn)
inactive: CP297 | CP305 | CP315 | CP325 | CP329 | FAB9 | HB3 | JCK
active: DIV14 8.49 µM | DIV17 8.49 µM | Dd2 4.47 µM | ICS 12.6 µM | N140 8.91 µM

Reference: PubChem BioAssay (NCATS)
